# Test results reported in ChEMBL document CHEMBL4513216, “Probing the Open Global Health Chemical Diversity Library for Multistage-Active Starting Points for Next-Generation Antimalarials” (ACS Infect Dis, 2020).
# Hit rate of the full screen: of about 69,000 compounds, about 8,600 (12%) showed an effect of 50% or more. The sample holds strong results, similar compounds and a random draw of the others, so the mix is not that of the screen.
# Test system: Plasmodium berghei
# Assay: Screen against P. berghei liver stage (PbLuc), transformed with Luciferase, at 10uM
# Assay type: functional, HepG2
# Conditions: tested at 10 uM
row,Compound,INHIBITION
1,CS(=O)(=O)N1C[C@@H](C(=O)Nc2cnccn2)C[C@H]2OCC[C@H]21,39.3%
2,CC1CN(CC2CCCCC2)CCN1c1ccc2nncn2n1 (configuration not stated),89.3%
3,CNC(=O)[C@H]1C[C@@H]2CN(C(=O)c3cccnc3)C[C@@H]2N1S(C)(=O)=O,10.5%
4,COCc1cc(NCCc2ccc(OC)cc2)n2nccc2n1,32.2%
5,CCN(CC)S(=O)(=O)N1CCCC(c2nccn2Cc2cccnc2)C1 (configuration not stated),15.2%
6,O=C1[C@H]2CN(S(=O)(=O)C3CC3)C[C@H]2CN1CC1CC1,3.69%
7,Cc1cc(C)cc(C(=O)N2CCN(C(=O)N(C)C)CC2(C)C)c1,18.6%
8,CN(C)Cc1cnc(CC2CCN(CCc3ccccc3)CC2)cn1,9.05%
9,CCc1cnc(N)nc1NC(C)c1cnn(C)c1 (configuration not stated),17.8%
10,Cc1nc(-c2cn(CCN)nn2)n(-c2ccc3c(c2)CCC3)n1,56.5%
11,CS(=O)(=O)NCCCNC(=O)c1cccc(-n2cccc2)c1,13.4%
12,Cc1nc2c(cc1C(=O)Nc1ccccc1Cl)c(=O)n(C)c(=O)n2C,18.6%
13,O=C(NCCNc1ncccn1)N1CCCC1c1ccc(F)cc1 (configuration not stated),6.11%
14,CC(C)NC(=O)[C@@H]1C[C@H](N)CN1C(=O)C1(c2ccc(Cl)cc2)CCC1,41.5%
15,O=c1c2cnc(N3CCCCC3)nc2ccn1Cc1ccco1,-33.7%
16,Cc1c(C(=O)O)sc2nc(C(F)(F)F)ccc12,-11.9%
17,CN1CCCN(C(=O)c2cc(CN(C)CCc3ccccc3)on2)CC1,53.3%
18,Cc1noc(C)c1CN1CCO[C@H]2CN(Cc3nccn3C)C[C@H]21,0.72%
19,CC1=Nc2c(c(=O)[nH]n2C(C)C)C(c2ccc(F)c(F)c2)S1 (configuration not stated),-3.95%
20,Cc1ccccc1CCC1CCCN(C(=O)Cc2cc(=O)[nH]c(N)n2)C1 (configuration not stated),-33%
21,CCC(NC(=O)C1CC1)c1ccccc1OCC(=O)N1CCCC1 (configuration not stated),9.47%
22,CC(C)C(=O)N1CC[C@H]2N(C)CC[C@@]2(C(=O)N2CCCC2)CC1,3.81%
23,CCOCCC(=O)N1CCN(CC(C)O)CC1 (configuration not stated),29.4%
24,Cc1oc(-c2cc(F)cc(F)c2)nc1CN1C[C@@H](C)NC[C@@H]1C,-6.61%
25,CN(c1nccc(-c2cnc3sc(Cl)cn3c2=O)n1)C1CCCCC1,38.2%
26,COc1cc(N2C[C@@H]3COC[C@@H](Cc4nnc(C)o4)[C@@H]3C2)ncn1,50.3%

row,Compound,INHIBITION
1,O=S(=O)(Cc1ccc(F)cc1)NCc1ccco1,52.1%
2,Fc1cnc(N2CCc3nnc(COc4ccccn4)n3CC2)nc1,-58.7%
3,Cc1cc(C(=O)NCc2cccnc2N2CCCC(O)C2)c(C)o1 (configuration not stated),55%
4,Clc1cc(CN2CCCN3CCCC3C2)c2ncccc2c1 (configuration not stated),55%
5,CCOC(=O)NCc1nn(CCN2CCCC2)c(=O)c2ccccc12,48.8%
6,O=C(NCCCNC(=O)c1cccc(O)c1)NCc1ccccc1F,-1.58%
7,Cc1noc(C)c1CN1C[C@H](OCC2CC2)[C@H]2OCCC[C@H]21,-1.64%
8,Cc1ccc(C(C)(C)CNC(=O)NC(C)Cn2cncn2)cc1 (configuration not stated),61.1%
9,c1nc(CCNc2nc(C3CC3)nc3c2CCNCC3)c[nH]1,-3.77%
10,CC(C)COC(C)C(=O)NCCNC(=O)C(C)C (configuration not stated),36.8%
11,CC(C)c1nc(CN(C)C2CCCN(c3cccnn3)C2)no1 (configuration not stated),18.2%
12,Oc1cc(-c2nccs2)nc(C2CCN(Cc3cccs3)CC2)n1,2.55%
13,CC(C)c1nnc(CN2CCCc3ccc(S(N)(=O)=O)cc32)o1,-7.93%
14,CC(=O)N[C@H]1CN(S(=O)(=O)N(C)Cc2ccccc2)C[C@@H]1C1CC1,64.4%
15,CC(C)n1[nH]c(=O)c2c1NC(=O)CC2C1CCCCC1 (configuration not stated),-25.6%
16,CN(Cc1cnn(C)c1)C(=O)NC1CCCC1,8.38%
17,Cc1ccc(C(=O)N2CCC(Oc3c(C)cccc3C)CC2)c(=O)[nH]1,-1.25%
18,Cc1ccc(-c2noc(CN3CCC(c4ccn[nH]4)CC3)n2)cc1,12.8%
19,CCOC(=O)[C@@H]1[C@H]2CN(C(=O)OC)CCN2C[C@H]1c1ccccc1,-43.6%
20,CCOCCCn1c(NC(=O)c2scnc2C)nc2ccccc21,69.8%
21,Cc1nn(C)c(C)c1CC(=O)N1CCc2nnc(N(C)C)cc2C1,42.65%
22,CCn1ncc2c1CN(C(=O)c1cscn1)CC2COC (configuration not stated),45.1%
23,O=C(NC1CC1)c1nc(Cn2c(C(F)F)nc3ccccc32)no1,54.8%
24,COc1ccccc1CCNC(=O)N1CCC(n2cncn2)CC1,16.9%
25,CNC(=O)Cc1ccc(NC(=O)NCc2ncc(C)s2)cc1,64%
26,CN(C)CCCN(CCC#N)C(=O)Nc1ccc2[nH]ccc2c1,35.9%
